High-throughput results: PubChem, National Center for Advancing Translational Sciences (NCATS)
Pf growth 96h – inhibits malaria parasite growth, 96 h. 320,000 compounds, 6.9% hits. Potency, µM (titrated, usually from 28.7 µM), actives largely listed as inhibitors. P. falciparum luciferase reporter growth, 96 h
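Two-generation exposure (96 h) targets delayed-death phenotype. Reporter parasites carrying integrated firefly luciferase, in red cells at 2% hematocrit and 0.05% parasitemia final, kept at 37 C, 5% CO2; luminescence loss indicates inhibition.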
CHX counter – counter-screen for Shiga toxin inhibitors: cycloheximide protein synthesis inhibition; max response, %; cell reporter, cycloheximide protein synthesis inhibition counterscreen; 300,000 compounds, 12% hits; in the data active = max response mostly above about 13%, no sharp cut-off; inactive = mostly below about 14%; note: read at 38.3 µM for the half of the compounds with a filed dose
Pf growth 48h – P. falciparum growth inhibition at 48 hours (one generation); P. falciparum luciferase growth in erythrocytes, 48 h; Potency, µM (titrated, usually from 28.7 µM), most hits filed as inhibitors; 310,000 compounds, 5.9% hits; AID 504832
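A one-generation exposure of luciferase-tagged malaria parasites in RPMI 1640/Albumax erythrocyte culture, 37 C and 5% CO2. Inhibition is inferred from decreased luminescence after adding detection reagent.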
NS1 function inh – inhibitors of influenza NS1 protein function; Potency, µM (doses to about 46.1 µM); 270,000 compounds, 0.4% hits; AID 2326; calls by dose curve; note: actives are rising curves; nearly all actives have a fitted effect of over 50% in size
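OD600 was taken as the measure of yeast growth restored by compound in an NS1-expressing S. cerevisiae strain. Cells had been washed out of glucose medium and diluted 1:100 into galactose -URA medium, pH 6.0.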
Sm TGR inh – inhibitors of Schistosoma mansoni thioredoxin glutathione reductase; Q962Y6; purified TGR, DTNB reduction, TNB absorbance 405 nm; Potency, µM (series often up to 114 µM), most hits filed as inhibitors; 360,000 compounds, 3% hits; note: nearly all actives have a fitted effect of over 60% in size
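First, TGR (20 nM dispensed) and NADPH were mixed with compound. Second, a 15 min room-temperature incubation followed. Third, further NADPH and then DTNB were added to start the reaction. Finally, TNB absorbance was monitored kinetically.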
Shiga inhibitor – blocks Shiga toxin action in Vero cells; Vero cells, Shiga toxin protein synthesis inhibition reporter; inhibition, % at 38.7 µM; 290,000 compounds, 9.2% hits; AID 2315; in the data active = inhibition mostly above about 28%, no sharp cut-off; inactive = mostly below about 43%
Hits are given with their value; . = inactive; ? = inconclusive; / = no result shown; + = active, no number. Compounds with a hit are over-represented: about 21% of the library has one in this group of screens. Unless noted, calls come from the whole dose curve; as a rule, active = well fitted curve in the direction sought with a large enough effect; inconclusive = small, poorly fitted or top-dose-only effect, or another doubt; inactive = no such curve, though single readings can be large; an effect the other way counts as inactive or inconclusive.

SMILES	Pf growth 96h	CHX counter	Pf growth 48h	NS1 function inh	Sm TGR inh	Shiga inhibitor
C/C=C(\C)C(=O)N[C@@H](c1ccccc1)[C@@H](O)C(=O)O[C@H]1C[C@@]2(O)[C@@H](OC(=O)c3ccccc3)C3[C@](C)(C(=O)[C@H](O)C(=C1C)C2(C)C)[C@@H](O)C[C@H]1OC[C@@]31OC(C)=O (stereo partly drawn)	0.0738µM	.	0.0657µM	.	.	.
COc1ccccc1CNc1cc(C)ccn1	.	.	.	.	.	/
CCc1nc2ccc(C(=O)N3CCN(c4cccc(C(F)(F)F)c4)CC3)cc2nc1CC	?	.	.	.	.	.
O=C(N/N=C/c1ccc([N+](=O)[O-])o1)C1CCCC1	?	.	?	.	?	.
COc1ccc(-n2nc(C(=O)NCC(=O)N3CCOCC3)c3ccccc3c2=O)cc1Cl	?	.	.	.	.	.
O=C(N/N=C/c1ccco1)c1cc(-c2ccc3ccccc3c2)n[nH]1	.	18	/	.	.	.
COc1ccccc1OCCCOc1ccc([N+](=O)[O-])cc1Cl	.	50	.	.	.	126
O=C(O)COc1ccc(C(=O)c2cccs2)c(Cl)c1Cl	3.79µM	.	.	/	/	.
CSCC[C@H](NC(=O)N1CCn2c1nc1ccccc12)C(=O)NC1CC1	.	.	.	.	.	.
CC(CC(=O)NCc1ccc(F)cc1)c1ccccc1 (stereo not drawn)	.	.	.	.	.	.
Cc1cc(C)c(NC(=O)Nc2ccc3snnc3c2)c(C)c1	/	/	/	/	.	/
Cc1ccc(NC(=O)c2cc(-c3ccco3)on2)cc1C	?	38	.	.	.	99
Cc1ccc(NC(=O)COC(=O)/C=C/c2ccco2)cc1S(=O)(=O)N(C)C	.	.	.	.	25µM	.
Cc1[nH]nc(-c2ccc(OCc3cnn(-c4ccccc4)c3)cc2O)c1Oc1ccc(F)cc1	9.28µM	.	?	.	.	.
CC(Oc1ccc(Cl)cc1Cl)c1nc(-c2ccc(NC(=O)c3cccnc3)cc2)no1 (stereo not drawn)	.	.	3.3µM	.	.	.
Cc1ccc(OCC(=O)N2N=C(c3cccnc3)CC2(O)C(F)(F)F)cc1C (stereo not drawn)	9.3µM	.	?	.	.	.
Cn1c(N)c(C(=O)COC(=O)CSc2ccccc2)c(=O)n(C)c1=O	.	16	.	.	.	.
CN(C(=O)COC(=O)c1c2c(nc3ccccc13)CCCC2)c1c(N)n(Cc2ccccc2)c(=O)[nH]c1=O	8.3µM	/	13µM	/	.	/
CC1Oc2ccccc2N(CC(=O)NCc2ccc3c(c2)OCO3)C1=O (stereo not drawn)	12µM	.	.	.	.	.
Cc1ccc(CNC(=O)CCCCCn2c(=O)c3sccc3n(CC(=O)N(C)c3ccccc3)c2=O)cc1	/	/	/	/	.	/
CC(C)CCn1nnnc1CN1CCN(C(c2ccccc2)c2ccccc2)CC1	.	.	6.6µM	/	.	.
CC(C)c1ccc(C2C3=C(CC(c4ccco4)CC3=O)Nc3nc(C(F)(F)F)nn32)cc1 (stereo not drawn)	/	.	/	/	/	.
CC(C)c1ccc(C(C)NC(=O)C2CCCC2)cc1 (stereo not drawn)	.	.	.	.	.	.
CC(=O)O[C@@]12CO[C@@H]1C[C@H](O)[C@@]1(C)C(=O)[C@H](O)C3=C(C)[C@@H](OC(=O)[C@H](O)[C@@H](NC(=O)OC(C)(C)C)c4ccccc4)C[C@](O)([C@@H](OC(=O)c4ccccc4)[C@H]21)C3(C)C	/	.	/	/	.	.
CCOc1ccc(S(=O)(=O)Nc2ccc(OC)c(Cl)c2)c2cccnc12	/	/	/	/	.	/
SMILES	Pf growth 96h	CHX counter	Pf growth 48h	NS1 function inh	Sm TGR inh	Shiga inhibitor
CC(C)CC(=O)Nc1cccc(-c2cn3cccnc3n2)c1	/	/	/	/	.	/
CCn1ncc(CNC(=O)CCCSc2nc(-c3ccco3)cc(C(F)(F)F)n2)c1C	?	.	12µM	.	40µM	.
Cc1cccc([C@H]2[C@@H]3C=CC(C)C[C@@H]3C(=O)N2Cc2ccccc2)c1 (stereo partly drawn)	/	.	/	/	/	.
CC12C=CC3(O1)C(C(=O)N(c1ccccc1)C3C(=O)NC1CCCC1)C2C(N)=O (stereo not drawn)	.	.	.	.	.	.
COc1ccc(-c2oc(/N=C/N3CCOCC3)c(C#N)c2-c2ccc(OC)cc2)cc1	/	.	6.6µM	.	.	.
COc1ccc(-n2nc(C(=O)NCC(=O)N3CCC(C)CC3)c3ccccc3c2=O)cc1	.	32.7	?	.	.	47.8
CC(C)Cc1nnc(NC(=O)C2CSC3(C)CCC(=O)N23)s1 (stereo not drawn)	.	/	?	/	.	/
O=S(=O)(NC1C2CC3CC(C2)CC1C3)c1ccc(F)cc1 (stereo not drawn)	?	/	.	/	.	/
C=CCNc1nc(C(=O)OCC)nc2ccccc12	.	.	.	.	.	.
COc1cc(C2CC(=O)Oc3ccc(O)cc32)cc(OC)c1OC (stereo not drawn)	/	.	/	/	/	.
CCC(C)(C)C1CCc2[nH]nc(C(=O)N/N=C(\C)c3ccco3)c2C1 (stereo not drawn)	.	61.0	.	.	.	106.7
C[C@H]1CCC/C=C/[C@@H]2C[C@H](O)C[C@H]2[C@H](O)/C=C/C(=O)O1	2.9µM	.	2.1µM	/	?	.
CC(C)CC(=O)Nc1ccc(-c2cn3ccsc3n2)cc1	13.1µM	18.5	.	.	.	32.6
O=Cc1c(NCc2ccc(F)cc2)c2ccccc2[nH]c1=O	10.4µM	.	.	.	.	.
O=C(O)c1ccc2c(=O)n3c(nc2c1)/C(=C/c1ccc(C(F)(F)F)cc1)CC3	.	.	/	.	.	.
CC(=O)c1cccc(NC(=O)Cn2c(=O)oc3cc(S(=O)(=O)NCc4ccccc4)ccc32)c1	/	/	/	/	.	/
Cc1ccc(C(=O)NCCNc2ccc(Cl)cc2[N+](=O)[O-])o1	?	.	?	.	.	.
CC(NC(=O)C1CCCN1S(=O)(=O)c1cccc2nsnc12)c1ccccc1 (stereo not drawn)	?	.	.	.	.	.
CCN1CCN(CCNC(=O)c2ccc(/C=C3/Sc4ccccc4N(Cc4ccccc4C)C3=O)cc2)CC1	.	.	12µM	/	.	.
O=C(CS(=O)(=O)c1cccc2nsnc12)Nc1cc(F)ccc1F	/	/	/	/	.	/
CCCOc1ccccc1C1NC(=O)NC(C)=C1C(=O)OCc1ccccc1 (stereo not drawn)	.	.	13µM	.	.	.
S=C1NC2(CCCCCC2)N=C1c1ccccc1	.	.	13µM	/	.	.
O=C(NCc1ccc2c(c1)CCN2C(=O)c1ccccc1)Nc1cccc(C(F)(F)F)c1	/	/	/	/	.	/
O=[N+]([O-])c1ccc(N2CCN(CCO)CC2)cc1Sc1ccccn1	?	.	.	.	.	.
COCCNC(=O)c1ccc(CSc2nc3ccncc3n2Cc2ccccc2)cc1	/	/	/	/	.	/
CC(=O)O[C@H]1C(=O)[C@@]2(C)C([C@H](OC(=O)c3ccccc3)[C@]3(O)C[C@H](OC(=O)[C@H](O)[C@@H](NC(=O)c4ccccc4)c4ccccc4)C(C)=C1C3(C)C)[C@]1(OC(C)=O)CO[C@@H]1C[C@@H]2OC(=O)[C@H](C)NC(=O)c1ccc(-c2c3ccc(=O)cc-3oc3cc(O)ccc23)c(C(=O)O)c1 (stereo partly drawn)	/	.	/	/	/	+
CCCCN(C)C(=O)CSc1nc(NCc2ccc(OC)cc2)c2ccccc2n1	2.3µM	.	10µM	.	.	.
Cc1n[nH]c(=S)c2nn(-c3cccc(Cl)c3)c(C)c12	.	.	.	.	79µM	.
Cc1ccccc1SCC(=O)OCC(=O)Nc1sccc1C(N)=O	.	.	.	.	.	.
Cc1c(NS(=O)(=O)c2ccc(N(C)C3CCCCC3)c([N+](=O)[O-])c2)c(=O)n(-c2ccccc2)n1C	10.4µM	.	?	.	.	.
